Source: PubChem BioAssay AID757 (NMMLSC, 2007)
The whole screen tested about 190,000 compounds, of which about 520 (0.27%) were called active. About 2% were inconclusive and are not listed. This is one part of a sample in which actives are shown more often than they occur. A number with no mark means an inactive call.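 The calls were made as follows: active = GTP binding activity at least 20 points away from the 100% control level, either lower or higher; inconclusive = compound flagged as likely green fluorescent, judged across all proteins; inactive = the rest.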

Molecular target: Ras-related C3 botulinum toxin substrate 1 (Homo sapiens) (UniProt P63000)
Experiment: wildtype Rac1 GTP binding modulators, primary screen, biochemical, GST-Rac1 beads, flow cytometry, multiplex (AID 757)
Conditions: fluorescent GTP binding, at 10 µM, actives lie on both sides, 0 = cold GTP competed, 100 = untreated

SMILES | GTP binding activity (% of control)
Cc1cc(C)c2c(NC(=O)C3CC3)nn(C)c2n1 | 98%
CN(C)S(=O)(=O)c1ccc(NC(=O)N2CCOCC2)cc1 | 100%
COc1cc(C=O)c(Br)cc1OCC(=O)NCc1ccccc1 | 97%
O=C(O)/C=C/c1cn(-c2ccccc2)nc1-c1cccs1 | 94%
Nc1[nH]c(=S)nc2nc(-c3ccccc3)c(-c3ccccc3)nc12 | 79% (active)
COc1cccc(CN(C)CC(=O)NCc2ccccc2Cl)c1OC | 98%
Cc1cc(C)nc(/N=C2\NC(=O)CC(C(=O)O)N2c2ccc(Cl)cc2Cl)n1 (stereo not drawn) | 96%
COc1ccc(NC(=O)c2ccccc2[N+](=O)[O-])cc1OC | 105%
O=C(CNC(=O)c1cc(=O)[nH]c2ccccc12)Nc1ccc(F)c(F)c1 | 97%
O=c1/c(=C/c2ccc(CNS(=O)(=O)c3ccccc3)o2)sc2n1CCN=2 | 64% (active)
COCCN(CCOC)C(=S)Nc1ccccc1Cl | 95%
O=C(Nn1cnc2ccccc2c1=O)c1ccc([N+](=O)[O-])cc1Cl | 96%
COc1ccccc1-c1noc(CSc2nc(C)cc(=O)[nH]2)n1 | 93%
COc1ccc(C)cc1NC(=O)NCc1ccccn1 | 103%
COCCN1C(=O)c2oc3c(C)cc(C)cc3c(=O)c2C1c1cccc(O)c1 (stereo not drawn) | 104%
Cc1ccc(CCCOC(=O)C[N+]2(C)CCCCC2)cc1 | 100%
CC(=O)c1cc(C#N)c(N2CCCCC2)nc1C | 97%
O=C(Nc1cccc(CCc2ccccn2)c1)c1ccc(Cl)cc1 | 97%
O=C(CCC(=O)NNc1nc2ccccc2c2nc(-c3ccccc3)nn12)NCCCN1CCCC1=O | 96%
COc1ccc(N2CCN(C(=O)C3CCN(S(=O)(=O)c4ccc(C)cc4)CC3)CC2)cc1 | 101%
CCN(CC)C(=O)CS(=O)CC(=O)Nc1cc(OCCOC)c(Cl)cc1Cl (stereo not drawn) | 103%
CCCCNC(=O)C1(c2ccc(OC)cc2)CCOCC1 | 108%
COc1ccc(OC)c(NC(=O)CN(Cc2ccc(Cl)cc2)S(C)(=O)=O)c1 | 97%
CN(CCN1CCOCC1)Cc1nc(-c2ccc3c(c2)OCO3)no1 | 98%

SMILES | GTP binding activity (% of control)
Cc1cccc(NC(=O)CSc2nc3[nH]ncc3c(=O)[nH]2)c1 | 97%
CCN(CC(=O)NCc1cccs1)C(=O)c1ccccc1F | 98%
Cc1ccc(NC(=O)NC2CCCCC2)cc1S(=O)(=O)N1CCOCC1 | 99%
Cc1c(CN2CCCCC2)c(O)n(CCO)c(=O)c1C#N | 94%
O=C(OCC(=O)c1cccs1)c1ccc([N+](=O)[O-])o1 | 99%
O=C(c1ccc(N2CCOCC2)c([N+](=O)[O-])c1)N1CCN(S(=O)(=O)c2cccs2)CC1 | 96%
CC(=O)Nc1ccc(S(=O)(=O)NC2(C(F)(F)F)C(=O)NC(C)=C2C#N)cc1 (stereo not drawn) | 105%
CCOc1cc(C2C(C(=O)OC(C)C)=C(C)NC3=C2C(=O)CCC3)cc([N+](=O)[O-])c1O (stereo not drawn) | 98%
CCOc1ccc(-n2cnnn2)cc1S(=O)(=O)N1CCC(C)CC1C (stereo not drawn) | 97%
COc1ccc(C2(CNC(=O)C(c3ccccc3)c3ccccc3)CCOCC2)cc1OC | 123% [activator] (active)
CN(C(=O)COc1ncnc2c1cnn2-c1ccccc1)C1CCCCC1 | 102%
O=C(NCCCn1ccnc1)C(=O)c1cn(CC(=O)N2CCCCCC2)c2ccccc12 | 100%
Cc1ccc2c(=O)oc(N(C)C)nc2c1 | 94%
CCC(CC)c1nnc(NC(=O)c2nn(C)c(=O)c3ccccc23)s1 | 96%
CCOC(=O)c1sc(-c2cccc([N+](=O)[O-])c2)cc1N | 101%
N/C(=N\OC(=O)c1ccc2c(c1)OCO2)c1ccc(Br)cc1 | 94%
COc1cccc(NC(=O)c2ccc(S(=O)(=O)N(C)C)cc2)c1 | 104%
Cc1cccc(NC(=O)c2cccc(C(F)(F)F)c2)c1 | 98%
COc1c(F)c(F)c(C(=O)O)c(Nc2ccccc2C)c1F | 101%
O=C(/C=C/c1ccc(Cl)c([N+](=O)[O-])c1)c1cccnc1 | 78% (active)
O=C(C1CCCN1S(=O)(=O)c1ccc(Br)cc1)N1CCOCC1 (stereo not drawn) | 97%
O=S(=O)(c1cccc(C(F)(F)F)c1)N1CCN(c2cnccn2)CC1 | 99%
S=c1[nH]nc(/C=C/c2ccccc2)o1 | 93%
O=C(NCc1ccco1)c1nn2cccnc2c1Cl | 99%

SMILES | GTP binding activity (% of control)
CCCCCN1CC(O)=C(c2nc(-c3ccc(Cl)cc3)cs2)C1=N | 135% [activator] (active)
O=C(CN1CCN(Cc2ccc(F)cc2Cl)C1=O)NCc1cccs1 | 99%
O=C1c2oc3ccccc3c(=O)c2C(c2cccc(O)c2)N1c1ccccn1 (stereo not drawn) | 106%
COc1ccc(/C=N/Nc2ncnc3sc4c(c23)CCCC4)cc1O | 77% (active)
COc1cccc(-c2ccc(SCC(=O)N3CCN(c4ccccc4)CC3)nn2)c1 | 92%
O=C(NCC(=O)N(CC1CCCO1)C(C(=O)NC1CCCCC1)c1ccccc1)c1ccco1 (stereo not drawn) | 103%
CC(C)(C)NC(=O)NC(=O)COC(=O)Cc1ccc(Cl)cc1Cl | 101%
CC(=O)c1ccc(N2CCN(S(=O)(=O)c3c(C)[nH]c(=O)[nH]c3=O)CC2)cc1 | 99%
CN(c1ccc(OCC(=O)OCC(=O)Nc2cccc([N+](=O)[O-])c2)cc1)S(=O)(=O)c1ccc(F)cc1 | 101%
O=S(=O)(Nc1ccccn1)c1cccc(S(=O)(=O)c2ccc(Cl)cc2)c1 | 97%
Cc1csc(CN(C)C(=O)CC2C(=O)NCCN2CC(C)(C)C)n1 (stereo not drawn) | 98%
Cn1c(=NC(=O)c2ccc3c(c2)OCCO3)sc2cc(S(C)(=O)=O)ccc21 | 100%
CCOc1ccc(S(=O)(=O)Nc2nccs2)cc1 | 94%
COc1cc(COCC(O)CN2CCN(Cc3ccc4c(c3)OCO4)CC2)cc(OC)c1OC (stereo not drawn) | 102%
O=C(CSc1nn(-c2ccc(F)cc2)c(=S)s1)NC1CCS(=O)(=O)C1 (stereo not drawn) | 104%
COc1ccccc1NC(=O)CCSc1nnc(-c2ccc(O)cc2)o1 | 95%
COc1ccc(-n2c(O)c(C=NCC(c3ccco3)N3CCCC3)c3ccccc3c2=O)cc1OC (stereo not drawn) | 102%
CCC1SC(CC)C(=O)N(CC(=O)NC2CCCCC2)C1=O (stereo not drawn) | 99%
COC(=O)c1c(C(=O)OC)c(-c2cccc(C)c2)n2c1CS(=O)C2 (stereo not drawn) | 95%
CCc1ccc(Oc2nc([N+](=O)[O-])nn2C)cc1 | 98%
COc1cccc(-n2c(=S)sc3c(=O)n(-c4ccccc4OC)c(SCC4OCCO4)nc32)c1 | 100%
CC1(C)CN=C(N2CCN(c3ncnc4sc5c(c34)CCCC5)CC2)S1 | 99%
Cc1nn(CC(=O)Nc2ccc3c(c2)OCO3)c(C)c1[N+](=O)[O-] | 100%
CCOC(=O)c1sc2nc(C)nc(Nc3ccc(OC)c(OC)c3)c2c1C | 89%

SMILES | GTP binding activity (% of control)
O=C(CSc1ccccc1F)NC1CCS(=O)(=O)C1 (stereo not drawn) | 96%
Cc1c(NC(=S)NC(=O)CCc2ccccc2)c(=O)n(-c2ccccc2)n1C | 101%
O=C(CNC(=O)COc1ccccc1)NCCc1ccccn1 | 102%
O=C(O)CC(SCC(=O)Nc1ccc(Br)cc1)C(=O)O (stereo not drawn) | 96%
CC(C)CCN1CCN(C/C=C/c2ccco2)CC1CCO (stereo not drawn) | 94%
N#Cc1ccc(CSc2nnc3ccccn23)cc1 | 104%
CCc1ccccc1NC(=O)CN(c1ccc(OC)cc1OC)S(=O)(=O)c1ccccc1[N+](=O)[O-] | 100%
O=C1c2oc3ccc(Br)cc3c(=O)c2C(c2cccc(F)c2)N1CCO (stereo not drawn) | 123% [activator] (active)
CCOC(=O)N1CCN(Cc2nc(Cc3cccc(C(F)(F)F)c3)no2)CC1 | 99%
CS(=O)(=O)N(CC(=O)N1CCCC1)Cc1ccccc1 | 106%
CCc1ccc(C(=O)OCC(=O)NCC(F)(F)F)cc1 | 98%
Cc1ccc(OCC(=O)NC(C)c2ccccc2)c([N+](=O)[O-])n1 (stereo not drawn) | 98%
CC(=O)c1ccc(-c2nnc(CCC(=O)N(C)Cc3cnc4ccccn34)o2)s1 | 92%
Nc1ccc(-c2sc(N)nc2-c2ccccc2)cc1 | 98%
Cc1ccc(NC(=O)CSc2nnc(CNC(=O)c3ccccc3F)o2)cc1 | 92%
O=C(/C=C\c1cn(-c2ccccc2)nc1-c1cccs1)N1CCOCC1 | 106%
CSc1nsc(SC)c1NC(=O)OC1CCCCC1 | 30% (active)
CC(=O)Cn1ncc(N2CCOCC2)c(Br)c1=O | 95%
Cc1noc(C)c1CCC(=O)O | 97%
C/C(=N\OC(=O)c1ccccc1)c1c(C)nc2cc(C)ccn12 | 85%
O=C(NNC(=S)Nc1ccccc1)c1cccc(S(=O)(=O)N2CCOCC2)c1 | 96%
CC(C)C(C)(C#N)NC(=O)CSc1nncn1-c1ccccc1 (stereo not drawn) | 104%
CNc1[nH]ncc1[N+](=O)[O-] | 95%
O=C(/C=C/c1ccccc1Cl)Nc1ccc(S(=O)(=O)Nc2ncccn2)cc1 | 100%

SMILES | GTP binding activity (% of control)
CCn1c(CSc2nc(C)cc(C)n2)nnc1SCC(N)=O | 95%
CSc1ncccc1C(=O)NC1CCCCCC1 | 99%
CCC/C(O)=C1\C(=O)CC(C)(C)CC1=Nc1ccccc1OC | 125% [activator] (active)
CCC1CO/C(=C(\C(=C(Cl)Cl)N2CCOCC2)[N+](=O)[O-])N1 (stereo not drawn) | 101%
CC1=C(C(=O)N(C)C)C(c2ccccc2OC(F)F)NC(=O)N1 (stereo not drawn) | 101%
c1ccc(-c2nnc(N3CCOCC3)c3ccccc23)cc1 | 97%
CC(=O)N1N=C(c2ccccc2)OC1c1cccnc1 (stereo not drawn) | 98%
CCOC(=O)c1ccc(NNC(C)=O)c([N+](=O)[O-])c1 | 99%
CCOc1ccccc1N=C1NC(=O)CS1 | 96%
COCCNC(=S)N1CCC(NC(=O)C23CC4CC(CC(C4)C2)C3)CC1 | 104%
COc1ccc(NC(=O)N2CCCC(c3nc(-c4ccc(F)cc4)no3)C2)cc1 (stereo not drawn) | 103%
CCCCCc1nnc(NC(=O)c2ccc(=O)n(C)n2)s1 | 101%
Cc1cccc(NC(=S)NC23CN4CN(CN(C4)C2)C3)c1 | 99%
CN(Cc1ccccn1)Cc1nc(-c2ccc(Cl)cc2)no1 | 101%
COc1ccc(/C=C/C(=O)Nc2cccnc2)cc1OC | 98%
CSCC(NS(=O)(=O)c1ccc(C)cc1)C(=O)O (stereo not drawn) | 104%
COc1ccc(C2(CNC(=O)Cc3ccc(OC)c(OC)c3)CCCC2)cc1 | 97%
Cc1cc(NC(=O)CN2C(=O)NC(CCc3ccccc3)C2=O)no1 (stereo not drawn) | 100%
COc1cc(/C=N/Nc2ccc(C)cc2)cc(Br)c1O | 97%
O=C(c1ccc(F)cc1)N1CCCC(c2nc(-c3cccs3)no2)C1 (stereo not drawn) | 99%
O=C(CSc1ccsc1[N+](=O)[O-])N1CCCCC1 | 102%
COc1ccc(S(=O)(=O)N2CCOCC2)cc1NC(=O)CSc1ncnc2ccccc12 | 93%
